According to PubChem BioAssay (NCI):
The panel holds about 83,000 compounds, 20% with a hit somewhere; the sample as a whole holds those more often.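 Assay: single dose, 48 h. Readout: percent growth (0 = no net growth; negative = cell death). Active: <10.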 Unmarked numbers belong to inactive results. Calls of active or inactive are those of the source.

Legend:
Test in all cases: NCI-60 one-dose screen, 48 h (100 = growth as untreated, 0 = no growth, -100 = all killed)
Settings in all cases: 10 µM unless noted
DU-145 prostate = tested on: DU-145 prostate
K-562 leukemia = tested on: K-562 leukemia
MALME-3M melanoma = tested on: MALME-3M melanoma
MDA-MB-231 breast = tested on: MDA-MB-231 breast
RXF 393 renal = tested on: RXF 393 renal
SF-268 CNS = tested on: SF-268 CNS
SF-295 CNS = tested on: SF-295 CNS
SF-539 CNS = tested on: SF-539 CNS
UACC-257 melanoma = tested on: UACC-257 melanoma
M14 melanoma = tested on: M14 melanoma
HCT-15 colon = tested on: HCT-15 colon
HT29 colon = tested on: HT29 colon
SNB-75 CNS = tested on: SNB-75 CNS
SNB-19 CNS = tested on: SNB-19 CNS
U251 CNS = tested on: U251 CNS
PC-3 prostate = tested on: PC-3 prostate
SK-MEL-5 melanoma = tested on: SK-MEL-5 melanoma
UACC-62 melanoma = tested on: UACC-62 melanoma
LOX IMVI melanoma = tested on: LOX IMVI melanoma
SK-MEL-28 melanoma = tested on: SK-MEL-28 melanoma

Row | SMILES | growth (DU-145 prostate) | growth (K-562 leukemia) | growth (MALME-3M melanoma) | growth (MDA-MB-231 breast) | growth (RXF 393 renal) | growth (SF-268 CNS) | growth (SF-295 CNS) | growth (SF-539 CNS) | growth (UACC-257 melanoma) | growth (M14 melanoma) | growth (HCT-15 colon) | growth (HT29 colon) | growth (SNB-75 CNS) | growth (SNB-19 CNS) | growth (U251 CNS) | growth (PC-3 prostate) | growth (SK-MEL-5 melanoma) | growth (UACC-62 melanoma) | growth (LOX IMVI melanoma) | growth (SK-MEL-28 melanoma)
1 | C=C(C)[C@@H]1CC=C2c3sc(-c4ccc(C)cc4)nc3C[C@@H](C)[C@]2(C)C1 | 114% | 97% | 104% | 107% | 113% | 99.7% | 104% | 102% | 105% | 100% | 104% | 98.8% | 87.4% | 101% | 97.5% | 95.5% | 101% | 93.2% | 95.3% | 103%
2 | COCN1CCC2N(COC)CCC3N(COC)CCC1N23 (stereo not given) | 111% | 111% | 134% | 94.1% | 112% | 104% | 113% | 101% | 98.8% | 98% | 104% | 105% | 90.8% | 93.6% | 102% | 102% | 109% | 94.3% | 101% | 106%
3 | Cc1nn(-c2ccccc2)c(Cl)c1/C=C(/NC(=O)c1ccccc1)c1nc2ccccc2[nH]1 | 117% | 88.4% | 48.9% | 85.5% | 119% | 104% | 92.9% | 110% | 90.1% | 70% | 94.1% | 75.3% | 96.9% | 101% | 92.4% | 78% | 107% | 75% | 96.8% | 83.6%
4 | N/C(=N\c1nc2ccccc2s1)NC(=O)Nc1cccc(Cl)c1 | 52.4% | 13.9% | 42.6% | 59.4% | 68.6% | 55.9% | 40% | 2.83% (active) | 48.9% | 10.3% | 17.9% | 10.2% | 13.7% | 42.2% | 26.1% | 42.4% | 32.3% | 25.8% | 38.9% | 60.1%
5 | CC1(C)CC(=O)CC2(C1)N=C(N)Nc1nc3ccccc3n12 (stereo not given) | 115% | 103% | 104% | 96.5% | 104% | 107% | 108% | 105% | 106% | 110% | 98.2% | 91.6% | 82.3% | 99.2% | 104% | 95.7% | 97.4% | 95.9% | 94.9% | 101%
6 | CC/C=C/C/C=C/C/C=C/C/C=C/C/C=C/C/C=C/CCC(=O)Nc1ccn([C@@H]2O[C@H](CO)[C@@H](O)C2(F)F)c(=O)n1 | 13.8% | 38.4% | 64.3% | 54.9% | 24.9% | 19.1% | 16.2% | 7.06% (active) | 48.2% | -22.7% (active) | 41.7% | 36.4% | 37.4% | 7.11% (active) | 22.4% | 41% | 31.3% | -12.3% (active) | -49.9% (active) | 74.9%
7 | COc1ccc(C(=O)/C=C/c2c(C(F)(F)F)nc3sccn23)cc1OC | -24.6% (active) | -15.1% (active) | 71.4% | 36.8% | 39.1% | 15.4% | -9.31% (active) | -5.52% (active) | 56.8% | 28.5% | 24.6% | 12.3% | 14.3% | 33% | 15.1% | 53.3% | 31.7% | 20.6% | 5.55% (active) | 52.7%
